Here are results for four compounds from PubChem BioAssay.

Assay [1] can be described thus: small molecules captured by biotinylated probe aFSTL3 – biochemical, small-molecule microarray, fluorescence 635/667, stem cell growth factor project, primary screen (AID 1064).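 Further: measures binding of the biotinylated anti-FSTL3 antibody to printed compounds.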 Particulars: higher = more signal.
Assay [2] can be described thus: binders from COS7 lysate, DM2A8 probe, primary screen, torsin A project, cell lysate, small-molecule microarray, fluorescence 635/667 (AID 1065). Particulars: higher = more signal, COS7 lysate expressing mutant human TOR1A.
Assay [3] in a line: small molecules captured by biotinylated probe aFGF2 – biochemical, small-molecule microarray, fluorescence 635/667, stem cell growth factor project, primary screen (AID 1067).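 Further: measures binding of biotinylated aFGF2 protein to printed compounds on slides; z-score merges feature fluorescence and signal-to-noise across triplicate slides.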 Conditions: higher = more signal.
Assay [4] can be described thus: small molecules captured by biotinylated probe aFGF10 – biochemical, small-molecule microarray, fluorescence 635/667, stem cell growth factor project, primary screen (AID 1071).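 Further: score merges 667 nm spot intensity and signal to noise from triplicate slides.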 Particulars: higher = more signal.
In assay [5] the target is Neurogenic locus notch homolog protein 2 (Homo sapiens) (UniProt Q04721). Put plainly: small molecules binding Notch2 protein – biochemical, small-molecule microarray, 635 nm fluorescence, stem cell growth factors, primary screen (AID 1073). Particulars: higher = more signal.
For assay [6], the target named is Pro-neuregulin-1, membrane-bound isoform (Homo sapiens) (UniProt Q02297). Put plainly: small molecules binding neuregulin-1 protein – biochemical, small-molecule microarray, fluorescence 635/667, psychiatric disease protein project, primary screen (AID 1075).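 Further: score combines 667 nm spot fluorescence with signal to noise.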 Conditions: NRG1 binding, 635 nm fluorescence, higher = more signal.
Assay [7] relates to Neuregulin-1 EGF-like domain. The assay is described as follows: small molecules binding NRG1 EGF domain – biochemical, small-molecule microarray, 635 nm fluorescence, primary screen (AID 1081).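 Further: binding of the protein to compounds printed on small-molecule microarray slides.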 Particulars: higher = more signal.
Assay [8] can be described thus: FRG1 expression reporter modulators in myotubes – cell-based, C2C12 myotubes, firefly/Renilla luciferase, luminescence, FRG1 inhibition for FSHD, primary screen (AID 1084). Conditions: FRG1 promoter luciferase, higher = more signal, called active from +8 up or from −8 down.
The nature of assay [9]: small molecules captured by biotinylated probe aFST – biochemical, small-molecule microarray, fluorescence 635/667, stem cell growth factor project, primary screen (AID 1086).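 Further: score merges 667 nm fluorescence with signal-to-noise of each printed compound spot.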 Particulars: higher = more signal.
A short description of assay [10]: binders of probe aHhip on microarray, primary screen, stem cell growth factor project, biochemical, small-molecule microarray, fluorescence 635/667 (AID 1087).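 Further: score merges spot fluorescence at 667nm with spot signal to noise ratio.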 Particulars: higher = more signal.
The subject of assay [11] is PRMT1 (protein arginine N-methyltransferase 1). Put plainly: small molecules binding arginine methyltransferase PRMT1 – biochemical, small-molecule microarray, 635 nm fluorescence, primary screen (AID 1088).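 Further: binding of Prmt1 protein to compounds spotted on small-molecule microarray slides.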 Conditions: higher = more signal.
Assay [12] in a line: growth effects on S. cerevisiae YJM789 – YJM789 clinical isolate, OD600, 24 h, basal, primary screen (AID 1089).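 Further: growth of clinical yeast isolate S. cerevisiae YJM 789 seeded 1000 cells per well; test concentration not given here.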 Conditions: higher = more signal, called active from +8 up or from −8 down.
Assay [13] can be described thus: S. pombe growth modifiers, basal conditions – strain 972, OD600, 24 h, no modulator, primary screen (AID 1090).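 Further: basal condition with compound alone and no growth modifier present; test concentration not given here.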 Particulars: S. pombe 972 growth, higher = more signal, called active from +8 up or from −8 down.
The nature of assay [14]: budding yeast growth modifiers under rapamycin – strain BY4716, OD600, 96 h, primary screen (AID 1091). Further: test concentration not given here. Particulars: S. cerevisiae BY4716 + rapamycin, higher = more signal, called active from +8 up or from −8 down.
The target of assay [15] is Torsin-1A-interacting protein 2 (Homo sapiens) (UniProt Q8NFQ8). The assay is described as follows: small molecules binding lysate-expressed LULL1 – cell lysate, human LULL1 lysate, 635/667 nm fluorescence, primary screen (AID 1092).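 Further: probe is lysate of COS7 cells overexpressing human LULL1; score merges per-feature 667 nm fluorescence with signal-to-noise.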 Conditions: small-molecule microarray, hLULL1 lysate binding, 635 nm fluorescence; higher = more signal.
Assay [16] in a line: optical density change of DRC41 E. coli – strain DRC41, OD650, 24 h, E. coli filamentation project, primary screen (AID 1093).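 Further: MC1000 strain lacking acrAB efflux and sulA so SOS filamentation is blocked; test concentration not given here.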 Conditions: E. coli DRC41 growth, higher = more signal, called active from +8 up or from −8 down.
Assay [17] can be described thus: probe aLefty2 binding to arrayed compounds – biochemical, biotinylated probe, 635/667 nm fluorescence, primary screen (AID 1094).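 Further: score merges spot fluorescence near 667 nm with spot signal-to-noise ratio.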 Conditions: small-molecule microarray, higher = more signal.
The test system of assay [18] is Noggin (protein binding on small-molecule microarray). Put plainly: small molecules binding Noggin protein – biochemical, 635/667 nm fluorescence, primary screen (AID 1095).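 Further: score merges 667 nm feature fluorescence with signal to noise over triplicate slides.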 Conditions: 635 nm fluorescence, higher = more signal.
The target in assay [19] is Neurogenic locus notch homolog protein 3 (Homo sapiens) (UniProt Q9UM47). Put plainly: small molecules binding NOTCH3 protein – biochemical, 635/667 nm fluorescence, primary screen (AID 1096). Particulars: small-molecule microarray, 635 nm fluorescence, higher = more signal.
Assay [20] in a line: probe aEGFR binding to arrayed compounds – biochemical, biotinylated probe, 635/667 nm fluorescence, primary screen (AID 1097).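 Further: probe is a biotinylated anti-EGFR antibody binding compounds printed on slides; score combines fluorescence near 667 nm and signal to noise of each spot.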 Conditions: small-molecule microarray, higher = more signal.

Values joined by “and” are separate entries in the source; they are usually repeats but may differ in a detail not shown here. Equal entries are not always repeated. Active and inactive are the calls of the source.

Sequence of Torsin-1A-interacting protein 2 (Homo sapiens) (Q8NFQ8 whole entry, looked up): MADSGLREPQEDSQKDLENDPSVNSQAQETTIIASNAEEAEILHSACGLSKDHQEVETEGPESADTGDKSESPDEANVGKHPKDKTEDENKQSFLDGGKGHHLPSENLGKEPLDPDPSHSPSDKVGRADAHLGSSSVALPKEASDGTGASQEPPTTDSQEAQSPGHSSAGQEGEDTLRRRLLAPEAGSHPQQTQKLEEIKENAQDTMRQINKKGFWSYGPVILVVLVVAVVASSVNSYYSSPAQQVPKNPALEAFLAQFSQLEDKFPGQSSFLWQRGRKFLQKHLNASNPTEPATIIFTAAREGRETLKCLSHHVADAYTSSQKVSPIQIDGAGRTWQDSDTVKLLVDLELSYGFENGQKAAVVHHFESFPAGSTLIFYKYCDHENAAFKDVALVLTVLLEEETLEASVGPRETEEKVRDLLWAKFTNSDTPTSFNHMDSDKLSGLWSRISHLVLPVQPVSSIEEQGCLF
Sequence of Neurogenic locus notch homolog protein 2 (Homo sapiens) (Q04721 whole entry, looked up, canonical isoform): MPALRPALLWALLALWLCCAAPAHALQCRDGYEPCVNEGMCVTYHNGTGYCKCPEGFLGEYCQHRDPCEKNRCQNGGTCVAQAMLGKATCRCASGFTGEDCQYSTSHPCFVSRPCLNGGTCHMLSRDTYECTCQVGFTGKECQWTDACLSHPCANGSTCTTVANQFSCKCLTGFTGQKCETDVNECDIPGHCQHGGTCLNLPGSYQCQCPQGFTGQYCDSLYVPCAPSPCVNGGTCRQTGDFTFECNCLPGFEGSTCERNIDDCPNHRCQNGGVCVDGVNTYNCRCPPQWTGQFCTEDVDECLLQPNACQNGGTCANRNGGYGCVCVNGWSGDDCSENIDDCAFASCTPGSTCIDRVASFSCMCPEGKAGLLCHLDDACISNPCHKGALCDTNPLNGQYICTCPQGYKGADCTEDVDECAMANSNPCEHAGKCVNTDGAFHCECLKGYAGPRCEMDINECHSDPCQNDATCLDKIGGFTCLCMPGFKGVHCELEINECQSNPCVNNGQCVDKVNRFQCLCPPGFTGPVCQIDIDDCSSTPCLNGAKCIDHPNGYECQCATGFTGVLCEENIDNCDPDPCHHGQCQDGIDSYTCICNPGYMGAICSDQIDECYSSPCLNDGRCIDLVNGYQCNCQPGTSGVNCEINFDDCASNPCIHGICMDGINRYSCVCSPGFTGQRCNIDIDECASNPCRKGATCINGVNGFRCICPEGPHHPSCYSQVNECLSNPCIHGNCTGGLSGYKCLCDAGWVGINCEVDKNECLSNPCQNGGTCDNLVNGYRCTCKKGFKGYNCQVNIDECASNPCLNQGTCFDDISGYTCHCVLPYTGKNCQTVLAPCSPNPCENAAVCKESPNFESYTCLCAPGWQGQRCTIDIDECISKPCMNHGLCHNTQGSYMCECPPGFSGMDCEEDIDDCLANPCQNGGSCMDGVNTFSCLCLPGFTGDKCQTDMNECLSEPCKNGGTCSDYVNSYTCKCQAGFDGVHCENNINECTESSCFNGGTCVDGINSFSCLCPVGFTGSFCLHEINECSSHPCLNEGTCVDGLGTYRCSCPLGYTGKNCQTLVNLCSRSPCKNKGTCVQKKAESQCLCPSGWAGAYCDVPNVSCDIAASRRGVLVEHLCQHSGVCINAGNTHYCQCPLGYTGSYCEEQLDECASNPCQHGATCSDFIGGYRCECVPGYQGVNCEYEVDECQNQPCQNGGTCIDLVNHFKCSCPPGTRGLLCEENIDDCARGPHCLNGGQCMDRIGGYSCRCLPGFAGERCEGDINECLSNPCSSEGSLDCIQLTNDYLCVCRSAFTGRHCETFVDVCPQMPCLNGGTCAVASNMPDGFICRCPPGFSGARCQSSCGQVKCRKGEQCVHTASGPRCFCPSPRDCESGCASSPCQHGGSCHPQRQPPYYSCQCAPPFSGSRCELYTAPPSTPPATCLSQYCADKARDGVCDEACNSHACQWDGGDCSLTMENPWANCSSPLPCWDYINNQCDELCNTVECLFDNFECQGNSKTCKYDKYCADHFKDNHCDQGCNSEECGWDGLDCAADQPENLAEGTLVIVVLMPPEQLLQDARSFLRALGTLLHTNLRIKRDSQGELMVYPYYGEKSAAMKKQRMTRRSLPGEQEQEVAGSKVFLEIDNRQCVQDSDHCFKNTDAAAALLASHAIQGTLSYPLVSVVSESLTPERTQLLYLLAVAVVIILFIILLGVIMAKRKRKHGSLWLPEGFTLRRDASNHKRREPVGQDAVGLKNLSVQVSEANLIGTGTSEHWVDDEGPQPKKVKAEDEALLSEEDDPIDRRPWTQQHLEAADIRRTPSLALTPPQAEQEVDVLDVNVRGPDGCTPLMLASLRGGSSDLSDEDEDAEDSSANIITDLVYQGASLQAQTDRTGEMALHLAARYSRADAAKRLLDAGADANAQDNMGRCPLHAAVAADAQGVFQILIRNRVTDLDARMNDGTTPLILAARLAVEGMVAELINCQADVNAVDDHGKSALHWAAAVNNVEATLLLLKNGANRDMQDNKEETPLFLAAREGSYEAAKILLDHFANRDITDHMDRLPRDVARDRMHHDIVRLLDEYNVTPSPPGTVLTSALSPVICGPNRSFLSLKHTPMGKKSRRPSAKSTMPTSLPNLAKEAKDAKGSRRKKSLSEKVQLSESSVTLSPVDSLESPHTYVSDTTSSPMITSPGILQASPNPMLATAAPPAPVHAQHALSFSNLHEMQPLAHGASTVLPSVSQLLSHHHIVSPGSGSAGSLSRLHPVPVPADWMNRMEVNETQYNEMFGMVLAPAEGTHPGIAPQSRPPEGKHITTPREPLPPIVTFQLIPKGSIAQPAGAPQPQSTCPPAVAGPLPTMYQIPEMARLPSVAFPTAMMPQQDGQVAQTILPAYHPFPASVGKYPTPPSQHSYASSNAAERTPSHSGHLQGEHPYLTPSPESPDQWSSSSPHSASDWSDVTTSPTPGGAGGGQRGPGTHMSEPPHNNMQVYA
Sequence of Pro-neuregulin-1, membrane-bound isoform (Homo sapiens) (Q02297 whole entry, looked up, the tested form may be a part, canonical isoform): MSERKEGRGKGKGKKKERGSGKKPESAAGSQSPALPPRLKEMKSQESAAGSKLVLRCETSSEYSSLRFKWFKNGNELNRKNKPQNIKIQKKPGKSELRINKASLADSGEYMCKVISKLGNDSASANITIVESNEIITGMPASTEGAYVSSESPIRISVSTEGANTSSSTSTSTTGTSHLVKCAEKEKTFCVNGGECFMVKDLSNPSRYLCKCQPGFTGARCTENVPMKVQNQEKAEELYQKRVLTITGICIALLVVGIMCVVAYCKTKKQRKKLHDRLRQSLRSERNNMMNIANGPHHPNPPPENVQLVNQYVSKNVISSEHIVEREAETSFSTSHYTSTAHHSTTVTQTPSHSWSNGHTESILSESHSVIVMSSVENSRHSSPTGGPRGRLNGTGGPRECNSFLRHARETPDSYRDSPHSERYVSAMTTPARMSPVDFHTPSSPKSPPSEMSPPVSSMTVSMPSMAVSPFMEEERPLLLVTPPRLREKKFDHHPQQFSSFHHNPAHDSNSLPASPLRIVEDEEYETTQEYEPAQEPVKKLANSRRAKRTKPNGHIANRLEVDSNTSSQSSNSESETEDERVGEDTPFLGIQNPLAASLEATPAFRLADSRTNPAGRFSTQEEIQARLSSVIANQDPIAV

`COC(=O)C1=C(C)N(Cc2ccccc2)[C@]23O[C@](C(=O)OC)(C(=O)N2[C@@H]1c1ccccc1)[C@H]1C(=O)N(C)C(=O)[C@H]13`: the composite z-score in assay [1] is -0.342 and -0.556; in assay [2], 0.117 and 0.134; in assay [3], -0.137 and -0.0212; in assay [4], 0.566 and 0.842; in assay [5], 0.585 and 0.405; in [6] it was 1.14 and -0.0494. For the same compound, the composite z-score in [7] was 1.17 and 0.892; in assay [9], 0.271 and 0.2; in assay [10], 0.0439 and -0.121; in [11], 1.42 and 0.289; in assay [15], 1.9 and 0.741; in assay [17], -0.0831 and -0.125. For the same compound, the composite z-score in assay [18] is 1.35 and 0.752; in [19], 0.877 and 0.903; in [20], -0.0967 and 0.128. In addition, the z-score in [8] was -0.564 (inactive) and 0.0169 (inactive); in assay [12], -0.458 (inactive) and -0.907 (inactive); in assay [13] it was -0.0692 (inactive) and -1.06 (inactive); in [14] it was 0.609 (inactive) and -0.776 (inactive); in assay [16], 1.12 (inactive) and 0.684 (inactive).

As to `CN1C(=O)C2CC=C([C@H]3Oc4ccccc4S(=O)(=O)N4CCC[C@@H]34)CC2C1=O` (stereo not given in full), the composite z-score in assay [1] was -0.203 and -0.0284; in assay [2], 0.157 and 0.0061; in assay [3], -0.133 and -0.149; in assay [4], 0.0694 and -0.0366; in assay [5], -1.05 and -0.369; in assay [6], 0.75 and -0.641. Moreover, the composite z-score is 0.151 and -0.561 in [7]; -0.311 and -0.365 in assay [9]; -0.0645 and -0.123 in assay [10]; -0.525 and -1.12 in [11]; -0.781 and -0.674 in assay [15]; -0.163 and -0.0719 in assay [17]. Further, the composite z-score was -0.487 and 0.281 in assay [18]; -0.977 and -1.16 in [19]; -0.199 and -0.165 in assay [20]. Besides, the z-score in [8] is 0.74 (inactive) and 1.05 (inactive); in assay [12], -0.243 (inactive) and 0.235 (inactive); in [13], 0.0646 (inactive) and 0.0942 (inactive); in assay [14] it was 0.579 (inactive) and 0.0211 (inactive); in [16], 0.108 (inactive) and -0.089 (inactive).

With `COC(=O)C1=C(C)N(Cc2ccccc2)C2=C3C(=O)CCC[C@@H]3[C@@](O)(C(=O)OC)C(=O)N2[C@@H]1c1ccccc1`, the composite z-score in assay [1] was -0.438 and -0.212; in assay [2] it was 0.999 and -0.117; in assay [3], -0.122 and -0.0125; in [4], 0.482 and 0.544; in assay [5], 0.723 and 0.6; in assay [6], -0.046 and -0.158. The composite z-score in assay [7] was 0.211 and 0.476; in [9], 0.325 and 0.107; in assay [10], 0.136 and -0.0994; in assay [11] it was 0.749 and -0.121; in assay [15] it was 0.0102 and 0.0556; in [17], 0.182 and -0.0863. Also, the composite z-score in assay [18] was 0.637 and 0.433; in assay [19], 0.602 and -0.239; in [20] it was -0.177 and 0.108. The z-score in assay [8] is -0.403 (inactive) and 0.0176 (inactive); in [12], 0.494 (inactive) and -0.978 (inactive); in assay [13], -1.66 (inactive) and -4.18 (inactive); in assay [14] it was -2.01 (inactive) and -2.52 (inactive); in assay [16] it was 0.821 (inactive) and 0.754 (inactive).

Turning to `CCOC(=O)[C@H](CC(C)C)NC(=O)CCC1CC(OC(=O)NCc2cccc3ccccc23)CC2(CCCC(COC(=O)NCc3ccccc3)O2)O1` (stereo not given in full), the composite z-score is -0.289 in assay [1]; -0.0297 in [2]; -0.116 in assay [3]; 0.129 in assay [4]; -0.362 in assay [5]; -0.421 in assay [6]. Also, the composite z-score is -0.0852 in assay [7]; -0.0955 in assay [9]; -0.143 in assay [10]; -0.0282 in [11]; -0.393 in [15]; -0.221 in assay [17]. For the same compound, the composite z-score in assay [18] is 0.306; in assay [19], 0.156; in assay [20], -0.182. Besides, the z-score in assay [8] is 2.99 (inactive); in [12] it was -1.11 (inactive); in assay [13], -0.0838 (inactive); in [14], -0.395 (inactive); in [16], -0.548 (inactive).
